Reference: PubChem BioAssay (NCI)
The panel holds about 83,000 compounds, 20% with a hit somewhere; the sample as a whole holds those more often.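 Assay: single dose, 48 h. Readout: percent growth (0 = no net growth; negative = cell death). Active: <10.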 Calls of active or inactive are those of the source.

Each compound was assayed on RPMI-8226 leukemia (assay: NCI-60 one-dose screen, 48 h (100 = growth as untreated, 0 = no growth, -100 = all killed)). Details: 10 µM unless noted.
Procedure: Growth inhibition of the RPMI-8226 human tumor cell line is measured as a screen for anti-cancer activity. Cells are grown in 96 well plates and exposed to the test compound for 48 hours. Compounds are tested at a single concentration, which is 10^-5 M for most compounds. The reported endpoint is percent growth (GI% or GIPRCNT), where numbers from 0 - 100% represent growth inhibition, and numbers from -100% - 0 represent cell death. For example, a value of 40 represents 60% growth inhibition. A value of 0 means no net growth occurred over the course of the experiment. A value of -40 indicates 40% of cells at the beginning of the experiment died by the end of the experiment. A value of -100 means all cells are dead at the end of the experiment.
NCI-60 Human Tumor Cell Lines Screen was performed using the standard one-dose NCI protocol, which is described in more detail at https://dtp.cancer.gov/discovery_development/nci-60/default.htm.
Compounds with GIPRCNT values below 10 were considered active. Activity score was based on GIPRCNT using the following formula: […]
Score is 0 for GIPRCNT values of 100 or above, 50 for GIPRCNT values of 0, and 100 for GIPRCNT values of -100.

SMILES | growth
COC(=O)[C@@]1(C)CC[C@]2(C)CC[C@]3(C)C4=CC(=O)c5c(cc(O)c(O)c5C)[C@]4(C)CC[C@@]3(C)[C@@H]2C1 | 27% (inactive)
CC(=O)OC1CCC2C3CCC4=C/C(=N/OC(=O)c5ccc(N(CCCl)CCCl)cc5)CCC4(C)C3CC(C)C12 (stereo not given) | 70.8% (inactive)
NC(N)=N/N=C\c1c[nH]c2ccc(Br)cc12 | 80.8% (inactive)
CCCCCCCC[n+]1ccc2ccccc2c1 | 13.8% (inactive)
COc1ccc(/C=C\c2cc(OC)c(OC)c(OC)c2)c(NS(=O)(=O)c2ccc(F)cc2)c1O | 23.3% (inactive)
COC(=O)[C@@H](C)C[C@H](Cc1ccccc1)NC(=O)c1nc([C@@H](C[C@H](C(C)C)N(C)C(=O)[C@@H](NC(=O)[C@H]2CCCCN2C)C(C)C)OC(C)=O)sc1C(C)C | 20.5% (inactive)
Clc1ccc2nnnn2n1 | 5.38% (active)
COc1ccc(/C=C\c2cc(OC)c(OC)c(OC)c2)c(NS(=O)(=O)c2ccc(C)cc2)c1O | 31.5% (inactive)
CC(=O)O[C@H]1CC[C@]2(C)[C@H]3CC[C@]4(C)[C@@H](OC(C)=O)CC[C@H]4[C@@H]3[C@@H](C)[C@]2(O)C1 | 100% (inactive)
COC(=O)[C@H](C[C@H](Cc1ccccc1)NC(=O)c1csc([C@@H](C[C@H](C(C)C)N(C)C(=O)[C@@H](NC(=O)[C@H]2CCCCN2C)C(C)C)OC(C)=O)n1)NC(=O)OCc1ccccc1 | -13.9% [8.5 µM] (active)
O=c1[nH]cc(N(CCCl)CCCl)c(=O)[nH]1 | 77.8% (inactive)
CCOC(=O)[C@@H](C)C[C@H](Cc1ccccc1)NC(=O)c1csc([C@@H](C[C@H](C(C)C)N(C)C(=O)[C@@H](NC(=O)[C@H]2CCCCN2C)C(C)(C)CC)OC(C)=O)n1 | -1.78% (active)
CCOC(=O)[C@@H](C)C[C@H](Cc1ccccc1)NC(=O)c1csc([C@@H](C[C@H](C(C)C)N(C)C(=O)[C@H](CC)NC(=O)[C@H]2CCCCN2C)OC(C)=O)n1 | 19.2% (inactive)
COC1OC(CO)C(O)C(O)[CH]1[Hg][O]C(C)=O (stereo not given) | 104% (inactive)
C[C@]12CC[C@@H]3c4ccc(Oc5nc(N6CC6)nc(N6CC6)n5)cc4CC[C@H]3[C@@H]1CCC2=O | 0.429% (active)
c1ccc(CSC(c2ccccc2)c2ccccc2)cc1 | 94.2% (inactive)
CCC[CH2][Sn]([CH2]CCC)([CH2]CCC)[O]c1ccc(Cl)cc1Cl | -9.16% (active)
CCN(CC)CCOC(=O)C(OC(C)C)(c1ccccc1)c1ccccc1 | 102% (inactive)
N/C(=N/N=C/c1ccncc1)N[N+](=O)[O-] | 106% (inactive)
CCCCCCCCOC(=O)CCN1CC1 | 103% (inactive)

SMILES | growth
Fc1ccc(N2COOC3(OOC2)C2CC4CC(C2)CC3C4)cc1 | 95.4% (inactive)
COC(C(=O)[C@@H](O)[C@@H](C)O)[C@@H]1Cc2cc3cc(O[C@H]4C[C@@H](O[C@H]5C[C@@H](O)[C@H](O)C(C)O5)[C@H](O)C(C)O4)c(C)c(O)c3c(O)c2C(=O)[C@H]1O[C@H]1C[C@@H](O[C@H]2C[C@@H](O[C@H]3C[C@@H](O)[C@@H](O)C(C)O3)[C@@H](O)C(C)O2)[C@H](O)C(C)O1 (stereo not given in full) | 9.15% (active)
Cc1sc2c(c1C)C(c1ccc(Cl)cc1)=N[C@@H](CC(=O)OC(C)(C)C)c1nnc(C)n1-2 | 23.5% (inactive)
CCc1ccccc1[C@@H]1C[C@]2(C)CCO[C@@H]2OO1 | 100% (inactive)
COc1ccc(S(=O)(=O)N(Cc2ccc3c(c2)C=CC(C)(C)O3)c2ccccc2)cc1OC | 46.2% (inactive)
Nc1ccc2c(c1)Cc1cc(Br)ccc1-2 | 79.8% (inactive)
Nc1nc([Se])c2ncn(C3OC(CO)C(O)C3O)c2n1 (stereo not given) | 23.9% (inactive)
Nc1nnnc2nc[nH]c12 | -11.4% (active)
[Cl][Hg][c]1cc[c]([Hg][Cl])o1 | 1.23% (active)
CS(=O)(=O)CCN1CC2CCCC(C2)C1 | 101% (inactive)
O=[N+]([O-])CC(O)C(Cl)(Cl)Cl (stereo not given) | 71.7% (inactive)
CCN(CCO)C(Cc1ccccc1)c1ccccc1 (stereo not given) | 98.9% (inactive)
NC(=O)C(Br)c1ccccc1 (stereo not given) | 96.6% (inactive)
COC(=O)[C@@H](C)C[C@H](Cc1ccccc1)NC(=O)c1csc([C@@H](C[C@H](C(C)C)N(C)C(=O)[C@H](C)NC(=O)[C@H]2CCCN2C)OC(C)=O)n1 | 9.55% (active)
NC(=S)c1cn(C2OC(CO)C(O)C2O)c2ncnc(N)c12 (stereo not given) | -39.8% (active)
CC(=O)OCC1O[C@@H]([S-])C(OC(C)=O)[C@H](OC(C)=O)[C@@H]1OC(C)=O.[Au+].c1ccc(CN2[CH-]N(Cc3ccccc3)C(c3ccccc3)=C2c2ccccc2)cc1 | -2.4% (active)
O=[N+]([O-])c1ccc(OP(=O)(CCl)N(CCCl)CCCl)cc1 (stereo not given) | 104% (inactive)
O=C1CN=C(c2ccc(Cl)cc2)c2sccc2N1 | 97.7% (inactive)
C=CC[n+]1ccc(-c2cc[n+](CC=C)cc2)cc1 | 79.9% (inactive)
CCCCCCCCC(CO)NCCc1ccccc1 (stereo not given) | 80.4% (inactive)
